{
  "source": "PubChem BioAssay AID1508600",
  "about": "(Functional Genomics Laboratory (NCATS/FGL), 2020)",
  "note": "Screen size: about 53,000 sequences; about 3,700 (7%) were called active.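 How the source made its calls: active means gene knockdowns whose robust z-score for IL-1 alpha signal is at least 2 or at most -2, so actives lie on both sides; inactive means the rest.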 Shown is part of a subset that was picked to be rich in actives.",
  "data": [
    {"experiment": "Components of the Cytosolic LPS Sensing Pathway: Gene Identification via Genome-wide siRNA Screen", "settings": "RAW264.7 macrophages, IL-1a HTRF, actives lie on both sides, screened at 100 nM (by protocol), cells primed 5 h with Pam3CSK4 first", "text": "Non-canonical inflammasome activation by cytosolic LPS is a critical component of the host response to Gram-negative bacterial infection, however we lack a comprehensive understanding of the cellular processes that control this pathway. Here we describe a genome-wide siRNA screen to identify genes regulating the mouse macrophage IL-1 alpha response to cytosolic LPS.\nRAW264.7 cells were maintained in complete DMEM media, comprising DMEM with 4.5 g/L glucose, 10% FBS (Gemini Bio-Products, West Sacramento, CA), 2 mM Glutamine (Lonza) and 20 mM HEPES (Lonza), hereafter complete DMEM.\nThe RNAi screen was conducted in 384-well format using the Ambion Silencer Mouse Genome siRNA Library (#4391425), which consists of three unique, nonoverlapping, nonpooled siRNAs for each of 17,000 gene targets. siRNA reagents ([…]) were stamped into 384-well white flat-bottom microplates (Corning, 3570) using a Velocity11 VPrep liquid handling system (Agilent) integrated into a BioCel robotic platform (Agilent) in columns 1-22, leaving columns 23-24 empty for negative (Ambion, Negative control #1) and positive (mouse Casp4) controls, respectively. The median value of each plate's negative control column was used to normalize sample wells, and the positive control was used to assess transfection efficiency and assay performance.\nLipofectamine RNAiMAX Transfection Reagent ([…]; Invitrogen) was added in […] serum-free, antibiotic-free media to plate wells using a Thermo Scientific Matrix WellMate and Microplate Stacker. Plates were incubated for 45 min at room temperature to allow for the sufficient formation of siRNA-lipid complexes. Cells were seeded at a density of 1x10^4 cells per well in 20 microL media containing 20% (vol/vol) FBS without antibiotics. The final concentration of siRNA in each well was 100 nM. Cells were cultured for 48h at 37 degrees C in 5% CO2 before addition of […] of TLR ligand Pam3CSK4 for 5 hours. The medium was then removed, replaced with […] growth media and cell were transfected with […] of LipidA and TransIT-TKO (Mirus) for 24 hour. At the end of the LipidA treatment, […] of supernatant was transferred to a 384 Greiner Bio-one non-binding low volume plate and […] of IL-1a HTRF reagent (Cisbio, 62MIL1APEH) was added and incubated at room temperature overnight. The plates were read on an EnVision plate reader (PerkinElmer). Cell viability was measured by adding 20ul Cell Titer Glo to the original plate and running a luminescence read on the EnVision. The quantified IL-1a signal for each siRNA gene-targeted well was divided by the median of the negative control wells and multiplied by 100 to achieve a negative control normalized value for each well/siRNA. This normalized value was then used to generate a robust z-score by first taking the log of each value and then by subtracting the median and dividing by the […].", "values": [
      {"sequence": "CGGCUGCAUUUCAACAAGGTT against Snrpc", "z-score": "-1.92 (inactive)"},
      {"sequence": "CCUUUGGUGAAGCCUGGAUTT against Kiss1", "z-score": "-0.0609 (inactive)"},
      {"sequence": "GCUGGAUUCUGGUAAAUGGTT against Eif5a", "z-score": "-0.836 (inactive)"},
      {"sequence": "GGAUUAAACCUUUUAACCGTT against Emilin3", "z-score": "-0.251 (inactive)"},
      {"sequence": "GGCCUUCAAAUCAUACGCUTT against Ms4a19", "z-score": "0.283 (inactive)"},
      {"sequence": "GGAGUCAUAUGCACAGAUCTT against Tcte3", "z-score": "-0.706 (inactive)"},
      {"sequence": "GCCAAUGCAGGGUAAGUACTT against Tmtc2", "z-score": "-2.83 (active)"},
      {"sequence": "GGCUAUUAGGUUUGAAAUCTT against Grsf1", "z-score": "0.351 (inactive)"},
      {"sequence": "GCUCGAGUACCUGUACCUATT against Elfn1", "z-score": "3.11 (active)"},
      {"sequence": "GGACCAAAAUCUAGAAUACTT against Zfp629", "z-score": "-0.898 (inactive)"},
      {"sequence": "CCACCCUGAUUUAAGAAGGTT against Ndufs3", "z-score": "2.53 (active)"},
      {"sequence": "GGAGGGAAUGAAAAGUCAATT against Stard7", "z-score": "2.09 (active)"},
      {"sequence": "GGAAAACACACUUUUCUUUTT against Thap2", "z-score": "-0.119 (inactive)"},
      {"sequence": "GGAUAGAGACUGCUGGGUUTT against Zfp579", "z-score": "0.248 (inactive)"},
      {"sequence": "GGAAUCAUCUGAACACACATT against Ctcf", "z-score": "-2.18 (active)"},
      {"sequence": "GGAGAAAAGCUGUAUACACTT against Tmem177", "z-score": "1.22 (inactive)"},
      {"sequence": "GGCUUGAAUAUUAAAGUGATT against Arhgef19", "z-score": "-0.505 (inactive)"},
      {"sequence": "CGAGAAGUACAAAAGGGAGTT against Ccdc103", "z-score": "-0.768 (inactive)"},
      {"sequence": "GGAAGACAACUGAACAUUUTT against Ralgds", "z-score": "0.837 (inactive)"},
      {"sequence": "GGCUGACUUUCUGUCACAGTT against Olfr655", "z-score": "1.03 (inactive)"},
      {"sequence": "CCAUAGUAUUGAUGUCUGCTT against Nat8f2", "z-score": "0.363 (inactive)"},
      {"sequence": "GGAAGUCUCUAUCCUGAACTT against Prss50", "z-score": "-0.24 (inactive)"},
      {"sequence": "GGCUUUCAAGAGCAAUCCCTT against Man2b2", "z-score": "-2.21 (active)"},
      {"sequence": "GGUGCUUAUAUUGCUUCCCTT against Psmb5", "z-score": "-0.147 (inactive)"},
      {"sequence": "GGUUUUUUGUAGCAAACAGTT against Phc2", "z-score": "-2.7 (active)"},
      {"sequence": "GCUGCUAUGAGAGAGUUUUTT against Serpind1", "z-score": "2.18 (active)"},
      {"sequence": "GGCAACUUGAUUGUAAACUTT against Zic2", "z-score": "0.795 (inactive)"},
      {"sequence": "GGCCUUUGAGGUCUACAUATT against Icam2", "z-score": "0.323 (inactive)"},
      {"sequence": "GGCAGCCCUCAAGUUAAUCTT against Zfp612", "z-score": "-0.552 (inactive)"},
      {"sequence": "GGAUCUUAAGUCCUAACAUTT against Tacc3", "z-score": "-2.37 (active)"},
      {"sequence": "CGUGGUGCCUUUGAAUCUGTT against 9530056K15Rik", "z-score": "1.2 (inactive)"},
      {"sequence": "GGCAGUUAUGAUAAAGAUUTT against Slc25a16", "z-score": "-0.896 (inactive)"},
      {"sequence": "GCUGACCUUUGUAAGUUAUTT against Ttc17", "z-score": "-0.369 (inactive)"},
      {"sequence": "CCUUCAUGAGUCCUCUUCATT against Gaa", "z-score": "-2.08 (active)"},
      {"sequence": "CCGGAAAUUUUCUUUGCCCTT against Sec23ip", "z-score": "-1.12 (inactive)"},
      {"sequence": "CCUUUACUGUCCAUUCCGATT against Stxbp2", "z-score": "-0.533 (inactive)"},
      {"sequence": "GGACUGAACCCAAAUGCCUTT against Chtf8", "z-score": "-1.45 (inactive)"},
      {"sequence": "GGCCAUAGAUAUUCAAGGUTT against Olfr218", "z-score": "0.293 (inactive)"},
      {"sequence": "CCAGGAUCCUGUUUCUGACTT against AF067061", "z-score": "2.19 (active)"},
      {"sequence": "GCUGAGACCCAGAUGCAAUTT against Mal", "z-score": "0.858 (inactive)"},
      {"sequence": "CCGGAAAUUUCUGAUGGAGTT against Eif4ebp1", "z-score": "2.19 (active)"},
      {"sequence": "CCAUGGUCUAGCACAGUGGTT against Cpn2", "z-score": "-0.079 (inactive)"},
      {"sequence": "CCAGGUCGAACUUCUGUGCTT against Slc39a8", "z-score": "-0.82 (inactive)"},
      {"sequence": "GGGUGUCACAAAAUAAAAUTT against Sigirr", "z-score": "-0.245 (inactive)"},
      {"sequence": "CGCUGCUAAGAAUCAUCUATT against Ednrb", "z-score": "0.287 (inactive)"},
      {"sequence": "GGAUUUUAAACAAAAGACCTT against Stard13", "z-score": "0.718 (inactive)"},
      {"sequence": "CCUUGUAGUAAUAGGGAUGTT against Olfr116", "z-score": "0.681 (inactive)"},
      {"sequence": "GGUCAUUGAAAACUGUGCGTT against Sardh", "z-score": "-1.04 (inactive)"},
      {"sequence": "CGUCAAAGGAGACAGCUUUTT against Rbm15b", "z-score": "1.56 (inactive)"},
      {"sequence": "GGACCCAAUAAAACUUCCGTT against Ttc36", "z-score": "1.13 (inactive)"},
      {"sequence": "GCCAUACCCUGAAUUACCATT against Ndnf", "z-score": "-2.01 (active)"},
      {"sequence": "GGCUCAGUAAGGACUCUGATT against Tac2", "z-score": "1.24 (inactive)"},
      {"sequence": "GCCGUCAGAUGACAACUAGTT against Lta", "z-score": "0.481 (inactive)"},
      {"sequence": "GAGAACGCGUUUUUGGGACTT against Defa5", "z-score": "1.66 (inactive)"},
      {"sequence": "GCUACUCUUAUUCUACUUCTT against Slc29a3", "z-score": "0.145 (inactive)"},
      {"sequence": "GCACAAAAAAGUGAUAUUGTT against Hdlbp", "z-score": "0.41 (inactive)"},
      {"sequence": "CCCAAGAUGGUAGCAGACATT against Tbxas1", "z-score": "-0.00814 (inactive)"},
      {"sequence": "GGUUUCCAGUAAGAUCUUATT against Mdn1", "z-score": "2.21 (active)"},
      {"sequence": "GGAAACGAUAGCCAAUAUUTT against Scp2d1", "z-score": "-1.08 (inactive)"},
      {"sequence": "GGCUAAGACUAUGUUGUAATT against Smcp", "z-score": "-1.48 (inactive)"},
      {"sequence": "CCAGACACGCAUUGCGAAATT against H2-M2", "z-score": "0.357 (inactive)"},
      {"sequence": "GCUAGUGGUAAGUCAACCATT against Iqsec1", "z-score": "-0.882 (inactive)"},
      {"sequence": "GCGAAAGCAGCUGUCGGAATT against Nkx3-1", "z-score": "0.324 (inactive)"},
      {"sequence": "GGAGAUGAUGCCGUCAUUCTT against Chaf1b", "z-score": "1.97 (inactive)"},
      {"sequence": "CCUGCAUUAGCAUGUUAGGTT against Gfral", "z-score": "-0.483 (inactive)"},
      {"sequence": "CAUCUUUCAUCAAAUAACUTT against Krtap31-2", "z-score": "2.49 (active)"},
      {"sequence": "CCCUCACAACUUGAAGGACTT against Ccnk", "z-score": "-0.882 (inactive)"},
      {"sequence": "CCCAACAAAUACCACUACATT against Usp20", "z-score": "-1.39 (inactive)"},
      {"sequence": "CCUUCAAUCUUUCUUUCUGTT against Olfr1465", "z-score": "-0.635 (inactive)"}
    ]}
  ]
}
